Inconclusive results are not listed. The source made the active and inactive calls. The call rests on the fitted dose curve; in most records, active means well fitted cell-killing curve with a large enough effect; inconclusive means small, poorly fitted or top-dose-only effect; inactive means flat fitted curve, though single readings scatter.
How the values were obtained:
[1] = Cell Viability - LYMP2-013 (AID 970); further: series mostly up to about 92 µM; nearly all actives have a fitted effect of over 55% in size
In short: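 Acute toxicity was measured in human lymphoblastoid cells (2500/well) exposed to compound titrations for 24 hr, with ATP luminescence (CellTiter-Glo) as read-out and AC50 fitted by Hill equation.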

[2] = Cell Viability - LYMP2-015 (AID 971); further: nearly all actives have a fitted effect of over 55% in size
In short: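 Acute toxicity was scored as a concentration-dependent drop in intracellular ATP in lymphoblastoid cells after 24 hr compound exposure in complete medium. Detection used CellTiter-Glo luciferase luminescence.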

[3] = Cell Viability - LYMP2-017 (AID 972); further: series mostly up to about 92 µM; nearly all actives have a fitted effect of over 55% in size
In short: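 Steps: plate 2500 lymphoblastoid cells per well; incubate 5 hr at 37 C; add compound across a concentration series and incubate 24 hr at 37 C; add CellTiter-Glo and read luminescence after 30 min at room temperature; fit Hill curves for AC50.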

[4] = Cell Viability - LYMP2-019 (AID 973); further: nearly all actives have a fitted effect of over 55% in size
In short: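 Cells plated at 2500/well and allowed 5 hr at 37 C before compound addition. After 24 hr incubation, CellTiter-Glo reagent was added, plates sat 30 min at room temperature, and luminescence was recorded.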

[5] = Cell Viability - LYMP2-021 (AID 974)
In short: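 Concentration-response cytotoxicity in a human lymphoblastoid line: 24 hr treatment at 37 C in complete culture medium, tetraoctylammonium bromide as positive control, luminescent ATP quantitation as viability measure.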

[6] = Cell Viability - LYMP2-023 (AID 975)
In short: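 Concentration-dependent drop in intracellular ATP measures acute cytotoxicity in a human lymphoblastoid line treated for 24 hours in complete culture medium. AC50 values are taken from Hill-equation fits of qHTS data.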

[7] = Cell Viability - LYMP2-002 (AID 977);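 further: series mostly up to about 92 µM; compound exposure lasted 24 h at 37 °C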
In short: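 Human lymphoblastoid LYMP2-002 cells, 2500 per well, exposed to compounds for 24 h at 37 C in complete medium; viability read as intracellular ATP by CellTiter-Glo luminescence, AC50 from Hill fits.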

[8] = Cell Viability - LYMP2-006 (AID 978); further: series mostly up to about 92 µM; nearly all actives have a fitted effect of over 60% in size
In short: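 Cells are seeded at 2500 per well and rested 5 hr at 37 C. Compounds are added across a concentration series for 24 hr at 37 C, after which ATP is quantified by luciferase luminescence.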

[9] = Cell Viability - LYMP2-007 (AID 979);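 further: cells exposed to compound for 24 h before reading; nearly all actives have a fitted effect of over 60% in size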
In short: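 Acute toxicity is scored as a concentration-dependent fall in intracellular ATP in human lymphoblastoid cells treated 24 hr at 37 C, measured by luciferase luminescence; Hill-equation modelling yields AC50.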

[10] = Cell Viability - LYMP2-008 (AID 980); further: nearly all actives have a fitted effect of over 60% in size
In short: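 Acute cytotoxicity is scored as concentration-dependent loss of cellular ATP in a human lymphoblastoid line after 24 hr treatment at 37 C. ATP is quantified by luciferase luminescence.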

[11] = Cell Viability - LYMP2-010 (AID 981); further: nearly all actives have a fitted effect of over 55% in size
In short: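 Acute toxicity is scored as a concentration-dependent loss of cellular ATP in human lymphoblastoid cells after 24 hr compound exposure in complete medium. Tetraoctylammonium bromide is the positive control.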

[12] = Cell Viability - LYMP2-012 (AID 982)
[13] = Cell Viability - LYMP2-014 (AID 983); further: series mostly up to about 92 µM; nearly all actives have a fitted effect of over 50% in size
In short: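 Decrease in intracellular ATP after 24 hr treatment at 37 C, measured by luciferase luminescence, indicated cytotoxicity. Concentration-response data were fitted with the standard Hill equation to give AC50.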

[14] = Cell Viability - LYMP2-016 (AID 984); further: nearly all actives have a fitted effect of over 55% in size
In short: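 Cells were seeded at 2500 per well and rested 5 hr before a 24 hr compound exposure at 37 C. Viability was then gauged as cellular ATP by luciferase luminescence, with AC50 values fitted to the Hill equation.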

[15] = Cell Viability - LYMP2-018 (AID 985); further: nearly all actives have a fitted effect of over 50% in size
In short: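 Acute cytotoxicity is scored as a concentration-dependent drop in intracellular ATP after 24 hr exposure of the lymphoblastoid line in complete culture medium, measured by luciferase luminescence. Potency is expressed as AC50 from Hill modelling.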

[16] = Cell Viability - LYMP2-020 (AID 986)
In short: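 Acute cytotoxicity in a human lymphoblastoid line is scored as a concentration-dependent fall in cellular ATP after 24 hr at 37 C in complete medium. The positive control is tetraoctylammonium bromide, and potency is given as Hill-fit AC50.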

[17] = Cell Viability - LYMP2-022 (AID 987); further: nearly all actives have a fitted effect of over 55% in size
In short: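 Acute toxicity in a human lymphoblastoid line is scored as decreased intracellular ATP after 24 hr compound treatment at 37 C. ATP is measured by CellTiter-Glo luminescence; curves are fitted with the Hill equation to give AC50.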

[18] = Cell Viability - LYMP2-024 (AID 988); further: nearly all actives have a fitted effect of over 60% in size
In short: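 Acute toxicity is measured as concentration-dependent loss of intracellular ATP in a human lymphoblastoid line treated 24 hours at 37 C. Luciferase luminescence quantifies ATP; AC50 values come from standard Hill-equation modelling.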

[19] = Cell Viability - LYMP2-026 (AID 989); further: nearly all actives have a fitted effect of over 50% in size
In short: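 Concentration-dependent loss of intracellular ATP in human lymphoblastoid cells after 24 hr at 37 C, quantified by luciferase luminescence. AC50 derived from standard Hill equation.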

[20] = Cell Viability - LYMP2-025 (AID 976); further: series mostly up to about 92 µM
In short: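 In qHTS format, LYMP2-025 lymphoblastoid cells in complete culture medium received compound for 24 hr; ATP-based CellTiter-Glo signal gave viability, with AC50 derived by Hill equation.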

Measured: outcome

C=C1C[C@]23C[C@@]1(O)CC[C@H]2[C@@]12C=C[C@H](O)[C@@](C)(C(=O)O1)[C@H]2[C@@H]3C(=O)O
not listed: [20]
inactive: all other assays above

COc1ccc(CCC(=O)c2c(O)cc(O[C@@H]3O[C@H](CO)[C@@H](O)[C@H](O)[C@H]3O[C@@H]3O[C@@H](C)[C@H](O)[C@@H](O)[C@H]3O)cc2O)cc1O
inactive: all assays above

Source: PubChem BioAssay (NCATS)
